Assay outcomes (PubChem BioAssay)
Shown are actives, neighbours in structure and some others; about 19% of the full set was active somewhere.
Giardia kill – Small Molecules that selectively kill Giardia lamblia: qHTS; Giardia lamblia trophozoite viability; activity change, % at 7.66 µM, hits read low; 340,000 tested, 0.15% active; in the data active means activity change below about -80%; inconclusive means between about -30% and that limit;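 further: parasites exposed to compound for two days anaerobically before the ATP read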
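Compounds were tested on trophozoites seeded at 100 cells/well and held 48 hrs at 37 deg C anaerobically. An ATP-based luminescent kit measured the remaining live cells.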
IL1B secr inh – qHTS for Inhibitors of Inflammasome Signaling: IL-1-beta AlphaLISA Primary Screen | activity change, % at 57.5 µM | AID 743279, 2014 | THP-1 LPS/ATP IL-1B secretion, AlphaLISA, 16 h; hits give low values | 360,000 tested, 4.7% active; in the data active means activity change below about -50%; inconclusive means mostly about -30% to -49%
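Secreted IL-1B measured by AlphaLISA bead assay after 16 h compound exposure of THP-1 cells; compounds (final up to 57.5 uM) added 1 h before LPS (250 ng/mL) and ATP (1.25 mM) stimulation; lower signal means less secretion.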
ELG1 DNA repair – qHTS screen for small molecules that inhibit ELG1-dependent DNA repair in human embryonic kidney (HEK293T) cells expressing luciferase-tagged ELG1 | Potency, µM (doses to about 46.1 µM), for inactives: at the highest dose activity change, negative = inhibition, most hits filed as inhibitors | 330,000 tested, 2.3% active | HEK293T ELG1-luciferase reporter, luminescence, 16 h; DNA damage induced by 5-fluorouridine | AID 504467, 2011; further: potency means the concentration at half of the fitted maximal effect; nearly all actives have a fitted effect of over 55% in size
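Luminescence from the luciferase reporter, measured 30 min after ONE-Glo reagent at room temperature, was the read-out. Beforehand, 2,000 cells per well were exposed for 16 hr at 37 °C to 5-fluorouridine together with compound or vehicle.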
TDP1 cell CPT – qHTS for Inhibitors of human tyrosyl-DNA phosphodiesterase 1 (TDP1): qHTS in cells in presence of CPT; chicken DT40 Tdp1-/-;hTDP1 cells + 20 nM CPT, ATP luminescence, 48 h; Potency, µM (top dose mostly 46.2 µM), for the others: top-dose activity change, negative = growth inhibition, usual class: inhibitors; 420,000 tested, 12% active; further: potency means the concentration at half of the fitted maximal effect; nearly all actives have a fitted effect of over 55% in size
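Chicken DT40 Tdp1-/- cells complemented with human TDP1, 400 cells/well, exposed to compounds plus 20 nM camptothecin for at least 48 h at 37 C; viability read as ATP content by CellTiter-Glo luminescence.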
TDP1 inh – qHTS Assay for Inhibitors of Tyrosyl-DNA Phosphodiesterase (TDP1); Potency, µM (series often up to 130 µM), inactives show top-dose activity change, negative = inhibition, usual class: inhibitors; recombinant TDP1, AlphaScreen DNA substrate cleavage; AID 485290, 2010; 350,000 tested, 0.28% active; further: potency means the concentration at half of the fitted maximal effect; nearly all actives have a fitted effect of over 40% in size
Target sequence (Q9NUW8 whole entry, looked up): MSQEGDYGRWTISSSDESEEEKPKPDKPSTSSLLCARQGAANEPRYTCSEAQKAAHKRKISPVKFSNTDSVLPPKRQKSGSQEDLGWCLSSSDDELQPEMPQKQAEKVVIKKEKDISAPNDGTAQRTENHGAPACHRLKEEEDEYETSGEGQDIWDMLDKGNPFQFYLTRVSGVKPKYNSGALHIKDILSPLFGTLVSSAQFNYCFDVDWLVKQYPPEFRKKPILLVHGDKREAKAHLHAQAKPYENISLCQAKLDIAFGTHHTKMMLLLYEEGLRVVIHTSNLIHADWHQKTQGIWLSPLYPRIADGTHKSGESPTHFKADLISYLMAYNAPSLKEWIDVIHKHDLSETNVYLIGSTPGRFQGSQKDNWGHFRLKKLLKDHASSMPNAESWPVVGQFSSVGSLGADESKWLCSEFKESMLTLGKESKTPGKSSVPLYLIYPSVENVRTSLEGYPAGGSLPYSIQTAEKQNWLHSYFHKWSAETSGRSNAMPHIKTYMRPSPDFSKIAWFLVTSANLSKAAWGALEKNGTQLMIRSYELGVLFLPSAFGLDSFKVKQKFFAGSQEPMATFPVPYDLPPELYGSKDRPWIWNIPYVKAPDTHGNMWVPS
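Signal: AlphaScreen proximity between streptavidin donor and anti-FITC acceptor beads on intact substrate. Reaction: Tdp1 1 nM, substrate 15 nM final, 5 min RT after 15 min compound preincubation.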
DT40 TDP1 no CPT – qHTS for Inhibitors of human tyrosyl-DNA phosphodiesterase 1 (TDP1): qHTS in cells in absence of CPT; Potency, µM (doses to about 46.2 µM), without a hit: at the top dose activity change, negative = growth inhibition, actives largely listed as inhibitors; 420,000 tested, 15% active; DT40 Tdp1-/- hTDP1 cells, no CPT, ATP luminescence, 48 h; AID 686978, 2013; further: potency means the concentration at half of the fitted maximal effect; nearly all actives have a fitted effect of over 55% in size
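Cells were dispensed at 400 per well, compounds added by pin tool, plates incubated ≥48 hr at 37 °C, then CellTiter-Glo added for 30 min at room temperature before luminescence reading. Line: DT40 Tdp1-/- complemented with hTDP1; camptothecin omitted.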
Starred values were filed as active, the others as inactive; [ ] = dose if it differs, or a comment. Unless noted, the call rests on the fitted dose curve; in most records, active means well fitted curve in the direction sought with a large enough effect; inconclusive means small, poorly fitted or top-dose-only effect, or another doubt; inactive means no such curve, though single readings can be large; an effect the other way counts as inactive or inconclusive. On the % scale 0 is the no-effect control and ±100 the full control effect.

For COc1ccc(Cc2nnc(NC(=O)c3cccc([N+](=O)[O-])c3)s2)cc1 the results were Giardia kill 2, IL1B secr inh -8, ELG1 DNA repair 2%, TDP1 cell CPT -19%, TDP1 inh 3% and DT40 TDP1 no CPT inconclusive.
`Cc1ccc(SCC(=O)NC2CCCCCC2)cc1` gave Giardia kill -5, IL1B secr inh 1, ELG1 DNA repair inconclusive, TDP1 cell CPT -2%, TDP1 inh 0% and DT40 TDP1 no CPT inconclusive.
Screening O=C(CSc1nnc(CNC(=O)c2c(F)cccc2F)o1)Nc1ccc2c(c1)OCCO2 returned Giardia kill -9, IL1B secr inh 20, ELG1 DNA repair 1%, TDP1 cell CPT -19%, TDP1 inh 1% and DT40 TDP1 no CPT -26%.
For CC(=O)c1cn(CC(=O)Nc2ccccc2)c2ccccc12 the results were Giardia kill 2, IL1B secr inh 21, ELG1 DNA repair -3%, TDP1 cell CPT 15µM*, TDP1 inh 0% and DT40 TDP1 no CPT 13µM*.
Screening COc1ccc(NC2=NC3(CCCCC3)N=C(N)N2)cc1 returned Giardia kill -21, IL1B secr inh -85*, ELG1 DNA repair 0%, TDP1 cell CPT -14%, TDP1 inh 2% and DT40 TDP1 no CPT -22%.
Cc1cc(C)nc(NN2C(=O)C=CC2=O)n1 was read as Giardia kill -17, IL1B secr inh -3, ELG1 DNA repair -1%, TDP1 cell CPT inconclusive and DT40 TDP1 no CPT inconclusive.
CC1CCCCN1Cc1c(O)ccc2c(=O)c(-c3ccccc3)coc12 (centres undefined) was read as Giardia kill -4, IL1B secr inh 28, ELG1 DNA repair -8%, TDP1 cell CPT 8.2µM* and DT40 TDP1 no CPT 10µM*.
Screening CC1(C(=O)OCC(=O)Nc2ccc(C(N)=O)cc2)CC1(Cl)Cl (centres undefined) returned Giardia kill 3, IL1B secr inh 0, ELG1 DNA repair inconclusive, TDP1 cell CPT 5%, TDP1 inh -1% and DT40 TDP1 no CPT 11%.
COc1ccc(C(C2C(=O)CC(C)(C)CC2=O)C2C(=O)CC(C)(C)CC2=O)cc1 was read as Giardia kill 18, IL1B secr inh 6, ELG1 DNA repair 6%, TDP1 cell CPT 0%, TDP1 inh 4% and DT40 TDP1 no CPT 1%.
Cc1cccc(N2C(=O)CCSC23C(=O)N(Cc2ccc(F)cc2)c2ccccc23)c1 (centres undefined) was read as TDP1 cell CPT 9.2µM*, TDP1 inh 3% and DT40 TDP1 no CPT 6.5µM*.
Screening CC(OC(=O)C1=COCCO1)C(=O)NC1CCCC(C)C1C (centres undefined) returned IL1B secr inh 2, TDP1 cell CPT 6% and DT40 TDP1 no CPT -1%.
Screening Cc1cccc(NC(=S)Nc2ccccn2)c1 returned Giardia kill -9, IL1B secr inh 11, ELG1 DNA repair inconclusive, TDP1 cell CPT inconclusive, TDP1 inh 1% and DT40 TDP1 no CPT 8.2µM*.
`Cc1c(-n2cc(C(=O)c3ccccc3O)cc(C#N)c2=O)c(=O)n(-c2ccccc2)n1C` gave Giardia kill -8, IL1B secr inh 17, ELG1 DNA repair inconclusive, TDP1 cell CPT -11%, TDP1 inh 0% and DT40 TDP1 no CPT -17%.
For CC(=O)Nc1ccccc1-c1nc2ccccc2n(C(C)C(=O)Nc2cccc(C)c2C)c1=O (centres undefined) the results were TDP1 cell CPT 21µM*, TDP1 inh 6% and DT40 TDP1 no CPT inconclusive.
For CCCNC(=O)C1(C)CCN(Cc2csc3ccccc23)C1 (centres undefined) the results were IL1B secr inh -24, TDP1 cell CPT inconclusive and DT40 TDP1 no CPT inconclusive.
`COc1ccc(CCN2CCC(Nc3nc4ccccc4n3Cc3ccc(F)cc3)CC2)cc1` gave Giardia kill -25, IL1B secr inh -67*, ELG1 DNA repair -21%, TDP1 cell CPT 15µM*, TDP1 inh 5% and DT40 TDP1 no CPT 7.3µM*.
Screening O=C(Cn1c(=O)n(Cc2ccco2)c(=O)c2oc3ccccc3c21)Nc1ccc(F)c(Cl)c1 returned TDP1 cell CPT inconclusive, TDP1 inh 0% and DT40 TDP1 no CPT inconclusive.
Cc1ccc(C(=O)OC/C(O)=C(\C#N)c2nc3ccccc3[nH]2)cc1S(=O)(=O)N1CCOCC1 was read as Giardia kill 15, IL1B secr inh 0, ELG1 DNA repair inconclusive, TDP1 cell CPT 5.8µM*, TDP1 inh 6% and DT40 TDP1 no CPT 7.3µM*.
Screening Cc1occc1-c1nnc(SCC(=O)c2ccc(F)cc2)n1Cc1ccco1 returned Giardia kill 2, IL1B secr inh -10, ELG1 DNA repair 2%, TDP1 cell CPT inconclusive, TDP1 inh 10% and DT40 TDP1 no CPT inconclusive.
Screening CCOc1cc(-c2noc(CCCC(N)=O)n2)cc(Br)c1OC returned Giardia kill -12, IL1B secr inh 47, ELG1 DNA repair inconclusive, TDP1 cell CPT -27%, TDP1 inh 2% and DT40 TDP1 no CPT -25%.
COCCNC(=O)c1cc(-c2cccs2)on1 was read as Giardia kill -23, IL1B secr inh 20, ELG1 DNA repair inconclusive, TDP1 cell CPT inconclusive, TDP1 inh 1% and DT40 TDP1 no CPT 23µM*.
`Cc1cccc(CSCc2ccc(C(=O)NCCc3ccccc3)o2)c1` gave TDP1 cell CPT inconclusive, TDP1 inh 8% and DT40 TDP1 no CPT 13µM*.
For COc1ccc(Cl)cc1N1C(=O)CN(Cc2cc(OC)c(OC)c(OC)c2)C1=S the results were Giardia kill 51, IL1B secr inh -1, ELG1 DNA repair inconclusive, TDP1 cell CPT 15µM* and DT40 TDP1 no CPT 8.2µM*.
CC(C)c1ccc(C(=O)OCC(=O)NC2CCCC2)cc1 was read as Giardia kill 1, IL1B secr inh 0, ELG1 DNA repair inconclusive, TDP1 cell CPT -28% and DT40 TDP1 no CPT inconclusive.
Screening CN(C)CC(C)(O)c1ccc2c(c1)CN(Cc1cnn(-c3ccccc3)c1)CCO2 (centres undefined) returned TDP1 cell CPT 11%[9.04 µM] and DT40 TDP1 no CPT -4%.
